Changes are numbered by the printed parent chain; changes in the protein carry UniProt numbers. The full ranking holds about 16,000 sequences; the median of “ka relative to ugcaugu” is about 0.0091, and the highest 2% start at about 0.032. This excerpt belongs to a sample that is enriched for the highest values.

T1: RBFOX1 RRM (Homo sapiens, UniProt Q9NWB1 109-208)
T1 sequence: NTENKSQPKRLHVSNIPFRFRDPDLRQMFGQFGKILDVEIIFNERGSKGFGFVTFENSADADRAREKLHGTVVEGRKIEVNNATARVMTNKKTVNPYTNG

B1: GAGUCGU (DNA:RNA)
RNA: GGGAGACCGGAAUUCAGAUUGUCCGAGUCGUUUAAAUCCCGUCGUAGCCACCA
DNA 1: CAATCTGAATTCCGGTCTCCC
DNA 2: TGGTGGCTACGACGGGATT
B2: AUGCAAU (DNA:RNA)
RNA: B1 RNA with G25A, A26U, U28C, C29A, G30A
DNA 1: CAATCTGAATTCCGGTCTCCC
DNA 2: TGGTGGCTACGACGGGATT
B3: AGAUGAG (DNA:RNA)
RNA: B1 RNA with G25A, A26G, G27A, C29G, G30A, U31G
DNA 1: CAATCTGAATTCCGGTCTCCC
DNA 2: TGGTGGCTACGACGGGATT
B4: ACGGGCC (DNA:RNA)
RNA: B1 RNA with G25A, A26C, U28G, C29G, G30C, U31C
DNA 1: CAATCTGAATTCCGGTCTCCC
DNA 2: TGGTGGCTACGACGGGATT
B5: UGCCUCC (DNA:RNA)
RNA: GGGAGACCGGAAUUCAGAUUGUCCUGCCUCCUUAAAUCCCGUCGUAGCCACCA
DNA 1: CAATCTGAATTCCGGTCTCCC
DNA 2: TGGTGGCTACGACGGGATT
B6: UGCCUUG (DNA:RNA)
RNA: B5 RNA with C30U, C31G
DNA 1: CAATCTGAATTCCGGTCTCCC
DNA 2: TGGTGGCTACGACGGGATT
B7: UGCUGCC (DNA:RNA)
RNA: B5 RNA with C28U, U29G
DNA 1: CAATCTGAATTCCGGTCTCCC
DNA 2: TGGTGGCTACGACGGGATT
B8: UAGUAGG (DNA:RNA)
RNA: B1 RNA with G25U, C29A, U31G
DNA 1: CAATCTGAATTCCGGTCTCCC
DNA 2: TGGTGGCTACGACGGGATT
B9: GGGUGUU (DNA:RNA)
RNA: B1 RNA with A26G, C29G, G30U
DNA 1: CAATCTGAATTCCGGTCTCCC
DNA 2: TGGTGGCTACGACGGGATT
B10: CCCGGGU (DNA:RNA)
RNA: B1 RNA with G25C, A26C, G27C, U28G, C29G
DNA 1: CAATCTGAATTCCGGTCTCCC
DNA 2: TGGTGGCTACGACGGGATT
B11: CGGUGUU (DNA:RNA)
RNA: B1 RNA with G25C, A26G, C29G, G30U
DNA 1: CAATCTGAATTCCGGTCTCCC
DNA 2: TGGTGGCTACGACGGGATT
B12: GGUGUGU (DNA:RNA)
RNA: B1 RNA with A26G, G27U, U28G, C29U
DNA 1: CAATCTGAATTCCGGTCTCCC
DNA 2: TGGTGGCTACGACGGGATT
B13: CGGGUGU (DNA:RNA)
RNA: B1 RNA with G25C, A26G, U28G, C29U
DNA 1: CAATCTGAATTCCGGTCTCCC
DNA 2: TGGTGGCTACGACGGGATT
B14: GGGGUGU (DNA:RNA)
RNA: B1 RNA with A26G, U28G, C29U
DNA 1: CAATCTGAATTCCGGTCTCCC
DNA 2: TGGTGGCTACGACGGGATT
B15: AUAGGCC (DNA:RNA)
RNA: B5 RNA with U25A, G26U, C27A, C28G, U29G
DNA 1: CAATCTGAATTCCGGTCTCCC
DNA 2: TGGTGGCTACGACGGGATT
B16: CCAGAGA (DNA:RNA)
RNA: B1 RNA with G25C, A26C, G27A, U28G, C29A, U31A
DNA 1: CAATCTGAATTCCGGTCTCCC
DNA 2: TGGTGGCTACGACGGGATT
B17: CUCCCAU (DNA:RNA)
RNA: B1 RNA with G25C, A26U, G27C, U28C, G30A
DNA 1: CAATCTGAATTCCGGTCTCCC
DNA 2: TGGTGGCTACGACGGGATT
B18: UUUCACC (DNA:RNA)
RNA: B5 RNA with G26U, C27U, U29A
DNA 1: CAATCTGAATTCCGGTCTCCC
DNA 2: TGGTGGCTACGACGGGATT
B19: GUAAUGA (DNA:RNA)
RNA: B1 RNA with A26U, G27A, U28A, C29U, U31A
DNA 1: CAATCTGAATTCCGGTCTCCC
DNA 2: TGGTGGCTACGACGGGATT
B20: CGGAUGA (DNA:RNA)
RNA: B1 RNA with G25C, A26G, U28A, C29U, U31A
DNA 1: CAATCTGAATTCCGGTCTCCC
DNA 2: TGGTGGCTACGACGGGATT
B21: GGGAUGA (DNA:RNA)
RNA: B1 RNA with A26G, U28A, C29U, U31A
DNA 1: CAATCTGAATTCCGGTCTCCC
DNA 2: TGGTGGCTACGACGGGATT
B22: GGAAUGA (DNA:RNA)
RNA: B1 RNA with A26G, G27A, U28A, C29U, U31A
DNA 1: CAATCTGAATTCCGGTCTCCC
DNA 2: TGGTGGCTACGACGGGATT
B23: GGAUGAA (DNA:RNA)
RNA: B1 RNA with A26G, G27A, C29G, G30A, U31A
DNA 1: CAATCTGAATTCCGGTCTCCC
DNA 2: TGGTGGCTACGACGGGATT
B24: GAAAUGA (DNA:RNA)
RNA: B1 RNA with G27A, U28A, C29U, U31A
DNA 1: CAATCTGAATTCCGGTCTCCC
DNA 2: TGGTGGCTACGACGGGATT
B25: UCACGAG (DNA:RNA)
RNA: B5 RNA with G26C, C27A, U29G, C30A, C31G
DNA 1: CAATCTGAATTCCGGTCTCCC
DNA 2: TGGTGGCTACGACGGGATT
B26: GCGUGGA (DNA:RNA)
RNA: B1 RNA with A26C, C29G, U31A
DNA 1: CAATCTGAATTCCGGTCTCCC
DNA 2: TGGTGGCTACGACGGGATT
B27: GGAAGUG (DNA:RNA)
RNA: B1 RNA with A26G, G27A, U28A, C29G, G30U, U31G
DNA 1: CAATCTGAATTCCGGTCTCCC
DNA 2: TGGTGGCTACGACGGGATT
B28: GGCACGU (DNA:RNA)
RNA: B1 RNA with A26G, G27C, U28A
DNA 1: CAATCTGAATTCCGGTCTCCC
DNA 2: TGGTGGCTACGACGGGATT
B29: ACCACGU (DNA:RNA)
RNA: B1 RNA with G25A, A26C, G27C, U28A
DNA 1: CAATCTGAATTCCGGTCTCCC
DNA 2: TGGTGGCTACGACGGGATT
B30: UGGCACC (DNA:RNA)
RNA: B5 RNA with C27G, U29A
DNA 1: CAATCTGAATTCCGGTCTCCC
DNA 2: TGGTGGCTACGACGGGATT
B31: AGGCACC (DNA:RNA)
RNA: B5 RNA with U25A, C27G, U29A
DNA 1: CAATCTGAATTCCGGTCTCCC
DNA 2: TGGTGGCTACGACGGGATT
B32: UGGCAGA (DNA:RNA)
RNA: B5 RNA with C27G, U29A, C30G, C31A
DNA 1: CAATCTGAATTCCGGTCTCCC
DNA 2: TGGTGGCTACGACGGGATT
B33: GGGCACG (DNA:RNA)
RNA: B5 RNA with U25G, C27G, U29A, C31G
DNA 1: CAATCTGAATTCCGGTCTCCC
DNA 2: TGGTGGCTACGACGGGATT
B34: AGCCACG (DNA:RNA)
RNA: B5 RNA with U25A, U29A, C31G
DNA 1: CAATCTGAATTCCGGTCTCCC
DNA 2: TGGTGGCTACGACGGGATT
B35: ACGUCGU (DNA:RNA)
RNA: B1 RNA with G25A, A26C
DNA 1: CAATCTGAATTCCGGTCTCCC
DNA 2: TGGTGGCTACGACGGGATT
B36: UGGCACG (DNA:RNA)
RNA: B5 RNA with C27G, U29A, C31G
DNA 1: CAATCTGAATTCCGGTCTCCC
DNA 2: TGGTGGCTACGACGGGATT
B37: GGGCACC (DNA:RNA)
RNA: B5 RNA with U25G, C27G, U29A
DNA 1: CAATCTGAATTCCGGTCTCCC
DNA 2: TGGTGGCTACGACGGGATT
B38: AGGCACG (DNA:RNA)
RNA: B5 RNA with U25A, C27G, U29A, C31G
DNA 1: CAATCTGAATTCCGGTCTCCC
DNA 2: TGGTGGCTACGACGGGATT
B39: GGGGCAC (DNA:RNA)
RNA: B1 RNA with A26G, U28G, G30A, U31C
DNA 1: CAATCTGAATTCCGGTCTCCC
DNA 2: TGGTGGCTACGACGGGATT

The target in this test is T1, RBFOX1 RRM. Kind of test: EMSA; HiTS-Eq, 1 nM pool, 10 min; buffer printed only for the single-RNA assays: 10 mM Tris pH 7.5, 150 mM NaCl, 3.4 mM EDTA, 0.001% NP-40, 30 C. The conditions noted are these: tags: His6 N-terminal (pET28a); label: 5' 32P. The procedure, abridged: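 Relative association constants, normalised to the cognate motif, were derived by comparing read counts of each RNA species with those of the control reaction. The RNA sequenced was the free fraction, separated by 8% native PAGE after a 10 min equilibration in 50 µL of 1 nM 5′-radiolabelled RNA (7 randomized nucleotides) with increasing concentrations of purified wild-type or mutant RbFox RRM.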
On the technique in general: Mobility shift assays separate free from complexed probe on a gel.
For the molecule B1, the binding signal was 0.0129 KA relative to UGCAUGU.
Next, B2: 0.00453 KA relative to UGCAUGU; B3: 0.0142 KA relative to UGCAUGU.
With B4 the figure was 0.0142 KA relative to UGCAUGU; with B5, 0.00846 KA relative to UGCAUGU.
With B6 the figure was 0.0505 KA relative to UGCAUGU; with B7, 0.0265 KA relative to UGCAUGU; with B8, 0.00933 KA relative to UGCAUGU.
In the case of B9, the binding signal is 0.0233 KA relative to UGCAUGU.
With B10 the figure was 0.00573 KA relative to UGCAUGU; with B11, 0.0192 KA relative to UGCAUGU; with B12, 0.0173 KA relative to UGCAUGU.
Regarding B13, the binding signal is 0.0321 KA relative to UGCAUGU.
Next, B14: 0.038 KA relative to UGCAUGU; B15: 0.0113 KA relative to UGCAUGU.
In the case of B16, the binding signal is 0.0103 KA relative to UGCAUGU.
With B17 the figure was 0.00325 KA relative to UGCAUGU.
Consider B18, for which the binding signal is 0.00771 KA relative to UGCAUGU.
Next, B19: 0.0136 KA relative to UGCAUGU.
With B20 the figure was 0.0221 KA relative to UGCAUGU; with B21, 0.0379 KA relative to UGCAUGU; with B22, 0.0487 KA relative to UGCAUGU.
With B23 the figure was 0.0174 KA relative to UGCAUGU; with B24, 0.0134 KA relative to UGCAUGU.
On to B25, for which the binding signal was 0.0108 KA relative to UGCAUGU.
With B26 the figure was 0.0179 KA relative to UGCAUGU.
With B27 the figure was 0.0211 KA relative to UGCAUGU; with B28, 0.0321 KA relative to UGCAUGU; with B29, 0.00412 KA relative to UGCAUGU.
Next, B30: 0.0134 KA relative to UGCAUGU; B31: 0.00933 KA relative to UGCAUGU; B32: 0.0265 KA relative to UGCAUGU.
With B33, the binding signal is 0.0317 KA relative to UGCAUGU.
For the molecule B34, the binding signal is 0.00567 KA relative to UGCAUGU.
With B35 the figure was 0.00803 KA relative to UGCAUGU; with B36, 0.0541 KA relative to UGCAUGU; with B37, 0.0223 KA relative to UGCAUGU.
Next, B38: 0.0414 KA relative to UGCAUGU.
In the case of B39, the binding signal was 0.0252 KA relative to UGCAUGU.

(Values after article PMC9911399, “Two distinct binding modes provide the RNA-binding protein RbFox with extraordinary sequence specificity”.)
